Screens as filed in PubChem BioAssay.
Rows were chosen to be rich in hits. Some 2.8% of all compounds tested hit in one or more screens of this group.
Pol kappa inh – DNA polymerase kappa (human) inhibition; Q9UBT6; purified Pol kappa, fluorescent DNA synthesis assay, 10 min; Potency, µM (top dose mostly 107 µM), without a hit: top-dose activity, negative = inhibition, actives largely listed as inhibitors; hit rate 0.53% among 400,000; AID 588579; further: potency means the concentration at half of the fitted maximal effect; on the % scale 0 is the no-effect control and ±100 the full control effect
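10 nM Pol kappa was preincubated with compounds for 15 min at room temperature. Reaction started with 50 nM (final) substrate. Fluorescence read kinetically at 0 and 10 min.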
WRN helicase inh – blocks human WRN helicase | Q14191 | WRN helicase unwinding, fluorescent forked duplex, kinetic | Potency, µM (series often up to 114 µM), inactives show at the highest dose activity change, negative = inhibition, actives largely listed as inhibitors | hit rate 0.46% among 360,000 | AID 651768; further: potency means the concentration at half of the fitted maximal effect; on the % scale 0 is the no-effect control and ±100 the full control effect; nearly all actives have a fitted effect of over 55% in size
Target sequence (Q14191 whole entry, looked up): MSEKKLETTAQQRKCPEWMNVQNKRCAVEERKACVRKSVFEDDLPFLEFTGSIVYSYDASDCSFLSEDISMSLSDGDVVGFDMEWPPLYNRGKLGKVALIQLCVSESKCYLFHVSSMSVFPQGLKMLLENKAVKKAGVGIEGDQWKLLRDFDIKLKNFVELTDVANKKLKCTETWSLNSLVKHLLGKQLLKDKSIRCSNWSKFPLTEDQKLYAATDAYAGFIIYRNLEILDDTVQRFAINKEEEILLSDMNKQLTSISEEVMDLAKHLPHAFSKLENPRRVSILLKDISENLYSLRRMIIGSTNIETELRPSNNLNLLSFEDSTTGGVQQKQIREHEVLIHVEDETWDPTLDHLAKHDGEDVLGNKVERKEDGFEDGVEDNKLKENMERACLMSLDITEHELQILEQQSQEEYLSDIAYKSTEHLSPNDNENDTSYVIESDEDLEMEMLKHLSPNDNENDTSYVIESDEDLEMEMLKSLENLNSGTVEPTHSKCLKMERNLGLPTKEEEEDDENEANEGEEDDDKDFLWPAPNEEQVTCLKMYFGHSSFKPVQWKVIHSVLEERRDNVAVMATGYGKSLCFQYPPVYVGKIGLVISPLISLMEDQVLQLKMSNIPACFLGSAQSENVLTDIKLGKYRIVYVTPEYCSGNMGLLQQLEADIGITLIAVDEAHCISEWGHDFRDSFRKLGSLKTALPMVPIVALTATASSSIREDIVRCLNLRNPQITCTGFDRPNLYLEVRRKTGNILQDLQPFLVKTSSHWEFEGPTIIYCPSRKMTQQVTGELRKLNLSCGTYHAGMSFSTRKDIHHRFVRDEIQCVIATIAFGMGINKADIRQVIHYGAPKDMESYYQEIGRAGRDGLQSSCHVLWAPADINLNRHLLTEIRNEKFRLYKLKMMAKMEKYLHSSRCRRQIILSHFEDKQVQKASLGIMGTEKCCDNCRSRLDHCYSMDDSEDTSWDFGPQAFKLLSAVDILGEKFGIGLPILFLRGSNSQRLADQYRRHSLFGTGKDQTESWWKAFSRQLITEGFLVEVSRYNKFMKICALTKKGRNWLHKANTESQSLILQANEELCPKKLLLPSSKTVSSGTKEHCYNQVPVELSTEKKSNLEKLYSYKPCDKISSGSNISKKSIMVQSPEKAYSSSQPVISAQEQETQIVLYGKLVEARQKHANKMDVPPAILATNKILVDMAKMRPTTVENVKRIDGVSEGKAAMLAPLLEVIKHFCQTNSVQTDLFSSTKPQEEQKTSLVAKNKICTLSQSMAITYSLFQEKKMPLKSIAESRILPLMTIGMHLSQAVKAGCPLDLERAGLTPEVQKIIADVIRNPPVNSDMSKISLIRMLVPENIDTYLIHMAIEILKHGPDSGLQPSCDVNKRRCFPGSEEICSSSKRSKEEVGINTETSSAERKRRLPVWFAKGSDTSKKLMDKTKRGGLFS
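Enzyme (20 nM final) and test compound sit together 15 min at room temperature before substrate addition. Substrate is a single-forked duplex oligonucleotide (100 nM) labelled with fluorophore and quencher, with 2 mM ATP; helicase unwinding raises red fluorescence, read kinetically.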
Pol iota inh – inhibitors of human DNA polymerase iota; Pol iota fluorescent replication assay, 10 min; Q9UNA4; Potency, µM (doses to about 115 µM), for inactives: top-dose activity, negative = inhibition, hits mostly inhibitors; hit rate 1% among 390,000; AID 588590; further: potency means the concentration at half of the fitted maximal effect
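Fluorescent replication assay read twice, at 0 min and 10 min after adding 50 nM (final) substrate. Enzyme (10 nM) and compounds were first incubated 15 min at room temperature; enzyme-free buffer wells were negative controls.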
Pol beta inh – blocks human DNA polymerase beta activity. Pol beta primer extension/strand displacement, fluorescence kinetic. AID 485314. hit rate 1.3% among 340,000. Potency, µM (top dose mostly 114 µM), inactives show at the top dose activity change, negative = inhibition, usual class: inhibitors; further: potency means the concentration at half of the fitted maximal effect; on the % scale 0 is the no-effect control and ±100 the full control effect
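10 nM enzyme + cpd, 15 min RT; start with substrate 50 nM final; read 0 min and after 10 min RT. Corrected, normalized data; 4-parameter Hill curve fit.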
Pol eta inh – blocks human DNA polymerase eta activity; Q9Y253; recombinant Pol eta, fluorescent DNA replication assay; Potency, µM (top dose mostly 114 µM), inactives show top-dose activity change, negative = inhibition, actives largely listed as inhibitors; hit rate 1.2% among 390,000; AID 588591; further: potency means the concentration at half of the fitted maximal effect; on the % scale 0 is the no-effect control and ±100 the full control effect
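Pol eta (10 nM) was preincubated with compounds for 15 min at room temperature, after which fluorescent replication substrate (50 nM final) was added to start the reaction. Fluorescence was read kinetically at 0 and 10 min.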
PI5P4Ka inh – PI5P4K alpha (human) kinase inhibition; max response, %; PI5P4Kalpha enzyme, ADP-Glo luminescence, 60 min; hits give low values; P48426; hit rate 1.2% among 330,000; active means max response of -50% or lower; inconclusive means between -30% and -50%; inactive means -30% or higher; further: value at the top dose of about 77 µM; on the % scale 0 is the no-effect control and ±100 the full control effect
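qHTS, 1536-well: enzyme/substrate mix, compound by pin tool, 5 microM ATP final; RT 60 min; ADP-Glo reagents 1 (45 min) then 2 (30 min); luminescence.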
ADP-Glo interf – interferes with ADP-Glo detection without enzyme present. shares compounds with PI5P4Ka inh. ADP-Glo detection counter-screen, luciferase luminescence, no enzyme. Potency, µM (top dose mostly 76.9 µM), inactives show at the top dose activity change, negative = inhibition, most hits filed as inhibitors. 1,100 tested, under 10 active
Active calls of the source: *; [ ] = dose if it differs, or a comment. Unless noted, the call rests on the fitted dose curve; in most records, active means well fitted curve in the direction sought with a large enough effect; inconclusive means small, poorly fitted or top-dose-only effect, or another doubt; inactive means no such curve, though single readings can be large; an effect the other way counts as inactive or inconclusive.

How did CCCNC(=O)CSc1nnc(-c2ccco2)n1C do in these assays?
Pol kappa inh: -11%; WRN helicase inh: -2%; Pol iota inh: 2%; Pol beta inh: 32%; Pol eta inh: 3%; PI5P4Ka inh: -51*; ADP-Glo interf: -3%

How did COc1ccc(N(C(=O)c2ccccc2)S(=O)(=O)c2cccs2)cc1 do in these assays?
Pol kappa inh: -6%; WRN helicase inh: inconclusive; Pol iota inh: 37%; Pol beta inh: 19%; Pol eta inh: -5%; PI5P4Ka inh: -60*; ADP-Glo interf: 4%

What do the screens show for `Cc1ccc(-c2csc3ncnc(NCCC(=O)O)c23)cc1C`?
Pol kappa inh: -2%; WRN helicase inh: 2%; Pol iota inh: 16%; Pol beta inh: -1%; Pol eta inh: -8%; ADP-Glo interf: -2%

What do the screens show for `O=C(CSc1ccccc1)Nc1nnc(COc2ccc(Cl)cc2)s1`?
Pol kappa inh: -25%; WRN helicase inh: inconclusive; Pol iota inh: 40%; Pol beta inh: 20µM*; Pol eta inh: inconclusive; PI5P4Ka inh: -53*; ADP-Glo interf: -7%

What do the screens show for `O=C(CSc1nc(-c2ccccc2)cc(=O)[nH]1)N1CCc2ccccc21`?
Pol kappa inh: -7%; WRN helicase inh: -28%; Pol iota inh: inconclusive; Pol beta inh: inconclusive; Pol eta inh: 2%; PI5P4Ka inh: -50*; ADP-Glo interf: -5%

What do the screens show for `CN(C)c1ccc(/C=N\Nc2ccc([N+](=O)[O-])cc2[N+](=O)[O-])cc1Br`?
Pol kappa inh: 2%; Pol iota inh: 15%

What do the screens show for `O=C(O)Cc1ccccc1C(=O)O`?
Pol kappa inh: -6%; WRN helicase inh: 6%; Pol iota inh: 8%; Pol beta inh: 0%; Pol eta inh: -19%

What do the screens show for `Cc1ccc(S(=O)(=O)N2CCN(C(=O)COC(=O)c3ccc(O)cc3)CC2)c(C)c1`?
Pol kappa inh: -11%; WRN helicase inh: -9%; Pol iota inh: 15%; Pol eta inh: -7%; PI5P4Ka inh: -5

How did CCn1c(/C(C#N)=C/c2ccccc2Cl)nc2ccccc21 do in these assays?
Pol kappa inh: -3%[60.1 µM]; Pol iota inh: -15%; Pol beta inh: -28%; Pol eta inh: -4%

How did COc1ccc(S(=O)(=O)N(CC(=O)NCc2ccc(C)cc2)c2ccc(Cl)cc2)cc1 do in these assays?
Pol kappa inh: 7%; Pol iota inh: -7%; Pol beta inh: 17%; Pol eta inh: -12%

How did Clc1cccc(Cl)c1CNc1ccc(N2CCCC2)cc1 do in these assays?
Pol kappa inh: -12%; WRN helicase inh: -10%[57.1 µM]; Pol iota inh: 95%; Pol beta inh: 1%; Pol eta inh: -6%; PI5P4Ka inh: -51*; ADP-Glo interf: -13%

Results for Cc1ccc(C)c(Cn2c(=O)n(CC3CCC(C(=O)N4CCOCC4)CC3)c(=O)c3sccc32)c1 (stereo unspecified) ?
Pol kappa inh: 8%; Pol iota inh: 1%; Pol beta inh: 17%; Pol eta inh: -8%

Results for COCCNC(=O)C(C)OC(=O)C1=Cc2ccccc2OC1 (stereo unspecified) ?
Pol kappa inh: 0%; WRN helicase inh: -3%; Pol iota inh: 11%; Pol beta inh: -28%; Pol eta inh: -7%; PI5P4Ka inh: -2

Results for Cc1ccc(OCc2occc2C(=O)O)cc1 ?
Pol kappa inh: -37%; WRN helicase inh: -10%[57.1 µM]; Pol iota inh: inconclusive; Pol eta inh: inconclusive; PI5P4Ka inh: -1
